Laboratory results taken from PubChem BioAssay (EPA / NIEHS).
Active and inactive are the calls of the source. The calls were made as follows: active = hit-call score of the fitted dose curve at least 0.9, where 1 is the maximum; inactive = score below 0.9.

What follows are molecules tested on Human Leukocyte Antigen - DR isotype (HLADR), HLA-DRA (gene 3122) (assay: BSK_BE3C_HLADR: BioMAP Diversity Plus: BE3C Assay for Human Leukocyte Antigen - DR isotype (HLADR) Biomarker Activity (AID 2283032)). Settings: primary human bronchial epithelial cells; actives raise or lower the signal.
Protocol: BSK_BE3C is a cell-based, multiplexed-readout assay that uses bronchial epithelial cell, a human lung primary cell, with measurements taken at 24 hours after chemical dosing in a 96-well plate.BSK_BE3C_HLADR is an assay component measured in the BSK_BE3C assay. It measures HLA-DR antibody related to regulation of gene expression using ELISA technology.Data from the assay component BSK_BE3C_HLADR was analyzed into 1 assay endpoint. This assay endpoint, BSK_BE3C_HLADR, was analyzed with bidirectional fitting relative to DMSO as the negative control and baseline of activity. Using a type of binding reporter, gain or loss-of-signal activity can be used to understand changes in the signaling as they relate to the gene HLA-DRA. Furthermore, this assay endpoint can be referred to as a primary readout, because this assay has produced multiple assay endpoints where this one serves a signaling function. To generalize the intended target to other relatable targets, this assay endpoint is annotated to the cell adhesion molecules intended target family, where the subfamily is MHC Class II.
The levels of cell surface (or secreted, indicated by the prefix "s") biomarker endpoints were measured by ELISA. Overt cytotoxicity to cells in confluent adherent cultures (all systems other than the BT system) was assessed by measuring total protein levels using sulforhodamine B (SRB) staining in parallel cultures at the time of biomarker measurements, indicated as SRB endpoints. For proliferation assays for adherent cell types, individual cell types are cultured at sub-confluence and relative cell numbers quantified by SRB staining at time points optimized for each system (48 h: 3C and CASM3C systems; 72 h: BT and HDF3CGF systems; 96 h: SAg system). SRB was performed by staining cells with 0.1% SRB after fixation with 10% TCA and reading wells at 560 nm.Viability and proliferation of PBMC (T cells) was quantified by Alamar Blue reduction for the SAg and BT systems. For PBMC viability (referred to as PBMC Cytotoxicity within the assay endpoint names), cells were plated (75,000/well in a 96-well plate) and then chemical samples added for 1 h before addition of activators, SEB and TSST-1 (20 ng/mL final concentration each). Cells were incubated for 90 h. Then, Alamar Blue (20 uL/well) (Invitrogen, Cat DAL1100) was added for 6 h, and the plates were read with a fluorescence microplate reader at 546/580 nm (excitation/emission). For PBMC proliferation, cells were plated and activated as above but incubated for only 16 h prior to addition of Alamar Blue. Plates were read after 6 h.

SMILES | outcome | AC50
Cc1c(COC(=O)[C@@H]2[C@H](/C=C(\Cl)C(F)(F)F)C2(C)C)cccc1-c1ccccc1 | inactive | –
Nc1c(Cl)c(Cl)nc(C(=O)O)c1Cl | inactive | –
CCOc1cc(C(C)(C)C)ccc1C1COC(c2c(F)cccc2F)=N1 (stereo not given) | – | 14.3 µM (active)
O=C1C2CC=CCC2C(=O)N1SC(Cl)(Cl)Cl (stereo not given) | – | 12.3 µM (active)
COC(=O)NC(=S)Nc1ccccc1NC(=S)NC(=O)OC | inactive | –
CNC(=O)Oc1cccc2ccccc12 | inactive | –
CCNP(=S)(OC)O/C(C)=C/C(=O)OC(C)C (stereo not given) | inactive | –
CS(=O)(=O)c1ccc(C(=O)C2C(=O)CCCC2=O)c([N+](=O)[O-])c1 | inactive | –
CCN(CC)c1nc(C)cc(OP(=S)(OC)OC)n1 | – | 20 µM (active)
CCCN(CC)CC1COC2(CCC(C(C)(C)C)CC2)O1 (stereo not given) | inactive | –
CN=C=S | inactive | –
COc1cc(OC)nc(NC(=O)NS(=O)(=O)c2ncccc2OCC(F)(F)F)n1 | inactive | –
CC(C)C1(C)N=C(c2ncccc2C(=O)O)NC1=O (stereo not given) | inactive | –
CCCCC(O)(Cn1cncn1)c1ccc(Cl)cc1Cl (stereo not given) | – | 16 µM (active)
COC(=O)N(C(=O)N1CO[C@@]2(C(=O)OC)Cc3cc(Cl)ccc3C2=N1)c1ccc(OC(F)(F)F)cc1 | – | 13.8 µM (active)
O=P(O)(O)CCCl | inactive | –
Cc1nc(N(C)C)nc(OC(=O)N(C)C)c1C | inactive | –
CNC(=O)N(C)c1nnc(C(C)(C)C)s1 | inactive | –
O=C(O)c1c(Cl)ccc2cc(Cl)cnc12 | inactive | –
COC(=O)c1c(C(F)F)nc(C(F)(F)F)c(C2=NCCS2)c1CC(C)C | – | 3.97 µM (active)

SMILES | outcome | AC50
CCCCOCN(C(=O)CCl)c1c(CC)cccc1CC | – | 29.8 µM (active)
Clc1cccc(C(Cl)(Cl)Cl)n1 | inactive | –
CC(C)N1C(=O)N(c2ccccc2)CSC1=NC(C)(C)C | – | 28.9 µM (active)
CCCCC(C#N)(Cn1cncn1)c1ccc(Cl)cc1 (stereo not given) | inactive | –
CC1(C)C(C(=O)OC(C#N)c2cccc(Oc3ccccc3)c2)C1(C)C (stereo not given) | inactive | –
COCC(=O)N(c1c(C)cccc1C)C(C)C(=O)OC (stereo not given) | inactive | –
COCC(C)N(C(=O)CCl)c1c(C)csc1C (stereo not given) | inactive | –
COP(=S)(OC)Oc1ccc([N+](=O)[O-])c(C)c1 | – | 20 µM (active)
CCC(C)n1c(=O)[nH]c(C)c(Br)c1=O (stereo not given) | inactive | –
CSC(=O)c1c(C(F)F)nc(C(F)(F)F)c(C(=O)SC)c1CC(C)C | inactive | –
N#Cc1c(Cl)cccc1Cl | inactive | –
CC1(C)C(C=C(Cl)Cl)C1C(=O)OC(C#N)c1cccc(Oc2ccccc2)c1 (stereo not given) | inactive | –
CC(C)N1C(=O)c2ccccc2NS1(=O)=O | inactive | –
O=C(Nc1ccccc1-c1ccc(Cl)cc1)c1cccnc1Cl | – | 5.32 µM (active)
CCOP(=O)(OCC)Oc1nc(Cl)c(Cl)cc1Cl | inactive | –
CCSC(=O)N1CCCCCC1 | inactive | –
CC(C)(C)C(=O)C(Oc1ccc(Cl)cc1)n1cncn1 (stereo not given) | inactive | –
C=CCOC(=O)C(C)(C)OC(=O)c1cc(-n2c(=O)cc(C(F)(F)F)n(C)c2=O)ccc1Cl | inactive | –
N#Cc1c[nH]cc1-c1cccc2c1OC(F)(F)O2 | inactive | –
CC1(C)CCC(=Cc2ccc(Cl)cc2)C1(O)Cn1cncn1 (stereo not given) | inactive | –
